In PubChem BioAssay (EPA / NIEHS) one finds AC50 and outcome data, which are given here for 3 molecules.

Activity calls are given as the source filed them. How the source made its calls: active means hit-call score of the fitted dose curve at least 0.9, where 1 is the maximum; inactive means score below 0.9.

Conditions in all cases: mRNA level, 48 h; actives raise or lower the signal
Read-out in experiment [1]: Lipoprotein lipase (LPL), LPL (gene 4023)
Put plainly: LTEA_HepaRG_LPL: Life Technologies and Expression Analysis (LTEA) Assay for Lipoprotein lipase (LPL) using HepaRG (AID 2283515). In a few lines:
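Differentiated HepaRG cells, plated 48 h, then exposed 48 h in serum-free induction medium to 8 concentrations (top 100 uM, half-log steps) in 0.5% DMSO, duplicate. LPL mRNA measured by qRT-PCR, normalized to ACTB, GAPDH and POLR2A.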

Read-out in experiment [2]: MicroRNA 122 (MIR122), gene 406906
Put plainly: LTEA_HepaRG_MIR122: Life Technologies and Expression Analysis (LTEA) Assay for MicroRNA 122 (MIR122) using HepaRG (AID 2283516). Further: the transcript read is the microRNA miR-122. In a few lines: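 Differentiated human HepaRG cells in serum-free induction medium exposed 48 h to 8 half-log concentrations from 100 uM in 0.5% DMSO, duplicate. MIR122 quantified by Fluidigm TaqMan qRT-PCR, normalised to ACTB, GAPDH, POLR2A; fold change fitted bidirectionally versus DMSO.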

Read-out in experiment [3]: matrix metalloproteinase-10 (MMP10), MMP10 (gene 4319)
Put plainly: LTEA_HepaRG_MMP10: Life Technologies and Expression Analysis (LTEA) Assay for matrix metalloproteinase-10 (MMP10) using HepaRG (AID 2283517). In a few lines:
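Differentiated HepaRG cells in serum-free induction medium exposed 48 h in duplicate to 8-point half-log series up to 100 uM in 0.5% DMSO. mRNA quantified by qRT-PCR, normalised to ACTB, GAPDH, POLR2A; bidirectional fit versus DMSO.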

Read-out in experiment [4]: MYC, MYC (gene 4609)
Put plainly: LTEA_HepaRG_MYC: Life Technologies and Expression Analysis (LTEA) Assay for MYC using HepaRG (AID 2283518). The method in brief:
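Differentiated human HepaRG cells, plated 48 h then switched to serum-free induction medium, were exposed in duplicate for 48 h to 8-point half-log series up to 100 uM in 0.5% DMSO. MYC mRNA measured by qRT-PCR, normalized to ACTB/GAPDH/POLR2A.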

Read-out in experiment [5]: matrix metalloproteinase-3 (MMP3), MMP3 (gene 4314)
Put plainly: LTEA_HepaRG_MMP3: Life Technologies and Expression Analysis (LTEA) Assay for matrix metalloproteinase-3 (MMP3) using HepaRG (AID 2283519). The method in brief: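 HepaRG cells (~100,000/well) in serum-free induction medium were dosed in duplicate for 48 h with an 8-point half-log series from 100 uM, 0.5% DMSO. MMP3 mRNA was quantified by Fluidigm TaqMan qRT-PCR, normalized to three housekeeping genes.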

Read-out in experiment [6]: Paternally Expressed 10 (PEG10), PEG10 (gene 23089)
Put plainly: LTEA_HepaRG_PEG10: Life Technologies and Expression Analysis (LTEA) Assay for Paternally Expressed 10 (PEG10) using HepaRG (AID 2283520). In a few lines: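 Differentiated HepaRG cells exposed 48 h in serum-free induction medium to eight half-log concentrations topping at 100 uM, 0.5% DMSO, in duplicate. PEG10 mRNA quantified by TaqMan qRT-PCR, normalized to ACTB, GAPDH and POLR2A; bidirectional fit versus DMSO.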

Read-out in experiment [7]: Nuclear factor NF-kappa-B p105 subunit (Homo sapiens) (UniProt P19838)
Put plainly: LTEA_HepaRG_NFKB1: Life Technologies and Expression Analysis (LTEA) Assay for Nuclear Factor Kappa B Subunit 1 (NFKB1) using HepaRG (AID 2283521).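 Further: TaqMan qRT-PCR transcript normalised to ACTB GAPDH and POLR2A housekeeping genes.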 In a few lines:
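Differentiated human HepaRG cells in serum-free induction medium with 0.5% DMSO were exposed for 48 h to eight half-log concentrations, top 100 uM, in duplicate. NFKB1 mRNA measured by Fluidigm TaqMan qRT-PCR, normalised to ACTB, GAPDH and POLR2A; bidirectional fit versus DMSO.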

Read-out in experiment [8]: Protein phosphatase 2A (PPP2R4), PTPA (gene 5524)
Put plainly: LTEA_HepaRG_PPP2R4: Life Technologies and Expression Analysis (LTEA) Assay for Protein phosphatase 2A (PPP2R4) using HepaRG (AID 2283522). In a few lines: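 Differentiated human HepaRG cells in serum-free induction medium were exposed 48 h to 8 concentrations (top 100 µM, half-log steps, duplicate) in 0.5% DMSO. PPP2R4 mRNA was measured by TaqMan qRT-PCR, normalised to ACTB, GAPDH and POLR2A, and fitted bidirectionally versus DMSO.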

Read-out in experiment [9]: Phosphatase and tensin (PTEN), PTEN (gene 5728)
Put plainly: LTEA_HepaRG_PTEN: Life Technologies and Expression Analysis (LTEA) Assay for Phosphatase and tensin (PTEN) using HepaRG (AID 2283523). In a few lines:
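HepaRG cells, 48 h after plating, exposed in duplicate for 48 h in serum-free induction medium to 8 half-log concentrations up to 100 uM (0.5% DMSO). PTEN mRNA by qRT-PCR, normalized to ACTB, GAPDH, POLR2A; bidirectional fit versus DMSO.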

Read-out in experiment [10]: solute carrier (SLC22A1), SLC22A1 (gene 6580)
Put plainly: LTEA_HepaRG_SLC22A1: Life Technologies and Expression Analysis (LTEA) Assay for solute carrier (SLC22A1) using HepaRG (AID 2283524). In a few lines:
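Differentiated human HepaRG cells in serum-free induction medium, exposed 48 h in duplicate to 8-point half-log series from 100 µM top in 0.5% DMSO. SLC22A1 mRNA by TaqMan qRT-PCR normalized to ACTB, GAPDH, POLR2A; bidirectional fit versus DMSO.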

Read-out in experiment [11]: Pyruvate Dehydrogenase Kinase 4 (PDK4), PDK4 (gene 5166)
Put plainly: LTEA_HepaRG_PDK4: Life Technologies and Expression Analysis (LTEA) Assay for Pyruvate Dehydrogenase Kinase 4 (PDK4) using HepaRG (AID 2283525). The method in brief:
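HepaRG cells plated 48 h, then switched to serum-free induction medium and exposed in duplicate for 48 h to 8 half-log concentrations from 100 uM in 0.5% DMSO. PDK4 mRNA measured by qRT-PCR, normalized to ACTB, GAPDH and POLR2A; bidirectional fit versus DMSO.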

Read-out in experiment [12]: NAD(P)H dehydrogenase [quinone] 1 (NQO1), NQO1 (gene 1728)
Put plainly: LTEA_HepaRG_NQO1: Life Technologies and Expression Analysis (LTEA) Assay for NAD(P)H dehydrogenase [quinone] 1 (NQO1) using HepaRG (AID 2283526). The method in brief:
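Differentiated human HepaRG cells in serum-free induction medium, dosed in duplicate for 48 h at 8 half-log concentrations up to 100 uM in 0.5% DMSO. NQO1 mRNA by qRT-PCR normalized to ACTB, GAPDH, POLR2A; bidirectional fit versus DMSO baseline.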

Read-out in experiment [13]: Nuclear factor erythroid 2-related factor 2 (Homo sapiens) (UniProt Q16236)
Put plainly: LTEA_HepaRG_NFE2L2: Life Technologies and Expression Analysis (LTEA) Assay for Nuclear factor erythroid 2-related factor 2 (NFE2L2) Transcription Factor using HepaRG (AID 2283527).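 On outcome: TaqMan qRT-PCR transcript level normalised to ACTB GAPDH and POLR2A housekeeping genes.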 In a few lines:
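Differentiated human HepaRG cells, serum-free induction medium, exposed 48 h in duplicate to eight half-log concentrations up to 100 uM in 0.5% DMSO. NFE2L2 mRNA by Fluidigm TaqMan qRT-PCR, normalised to ACTB, GAPDH, POLR2A; bidirectional change versus DMSO.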

Read-out in experiment [14]: succinate dehydrogenase complex iron sulfur subunit B (SDHB), SDHB (gene 6390)
Put plainly: LTEA_HepaRG_SDHB: Life Technologies and Expression Analysis (LTEA) Assay for succinate dehydrogenase complex iron sulfur subunit B (SDHB) using HepaRG (AID 2283528). The method in brief: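 HepaRG cells (~100,000/well, plated 48 h) exposed in duplicate for 48 h in serum-free induction medium to 8-point half-log series from 100 uM in 0.5% DMSO; mRNA by qRT-PCR normalised to ACTB, GAPDH, POLR2A; bidirectional fit versus DMSO.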

Read-out in experiment [15]: Signal transducer and activator of transcription 3 (Homo sapiens) (UniProt P40763)
Put plainly: LTEA_HepaRG_STAT3: Life Technologies and Expression Analysis (LTEA) Assay for Signal transducer and activator of transcription (STAT3) using HepaRG (AID 2283529). The method in brief:
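Differentiated HepaRG cells, serum-free induction medium, dosed 48 h in duplicate, 8 half-log concentrations from 100 uM in 0.5% DMSO. STAT3 mRNA by qRT-PCR, normalised to ACTB, GAPDH, POLR2A; bidirectional fit versus DMSO.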

Read-out in experiment [16]: solute carrier (SLCO1B1), SLCO1B1 (gene 10599)
Put plainly: LTEA_HepaRG_SLCO1B1: Life Technologies and Expression Analysis (LTEA) Assay for solute carrier (SLCO1B1) using HepaRG (AID 2283530). The method in brief:
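Differentiated human HepaRG cells, plated 48 h, switched to serum-free induction medium and exposed in duplicate for 48 h to 8 half-log concentrations (top 100 uM) in 0.5% DMSO. SLCO1B1 mRNA by TaqMan qRT-PCR, normalized to ACTB/GAPDH/POLR2A.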

Read-out in experiment [17]: sulfotransferase 2A1 (SULT2A1), SULT2A1 (gene 6822)
Put plainly: LTEA_HepaRG_SULT2A1: Life Technologies and Expression Analysis (LTEA) Assay for sulfotransferase 2A1 (SULT2A1) using HepaRG (AID 2283531). The method in brief:
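Differentiated human HepaRG cells in serum-free induction medium were exposed for 48 h to eight half-log concentrations (top 100 uM, 0.5% DMSO). SULT2A1 mRNA was measured by qRT-PCR, normalized to ACTB, GAPDH and POLR2A, and fitted bidirectionally against DMSO.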

Read-out in experiment [18]: Transforming Growth Factor (TGFA), TGFA (gene 7039)
Put plainly: LTEA_HepaRG_TGFA: Life Technologies and Expression Analysis (LTEA) Assay for Transforming Growth Factor (TGFA) using HepaRG (AID 2283532). The method in brief:
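Differentiated HepaRG cells exposed 48 hours in serum-free induction medium, 0.5% DMSO vehicle, 8-point half-log series from 100 uM, in duplicate. TGFA mRNA by TaqMan qRT-PCR, normalised to ACTB, GAPDH, POLR2A; bidirectional fit versus DMSO.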

Read-out in experiment [19]: Transforming Growth Factor (TGFB1), TGFB1 (gene 7040)
Put plainly: LTEA_HepaRG_TGFB1: Life Technologies and Expression Analysis (LTEA) Assay for Transforming Growth Factor (TGFB1) Transporter using HepaRG (AID 2283533). The method in brief: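 Differentiated human HepaRG cells in serum-free induction medium were exposed in duplicate for 48 h to eight concentrations (top 100 uM, half-log steps, 0.5% DMSO). TGFB1 mRNA was quantified by qRT-PCR, normalized to ACTB, GAPDH, POLR2A, and fitted bidirectionally against DMSO.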

Read-out in experiment [20]: TIMP1, TIMP1 (gene 7076)
Put plainly: LTEA_HepaRG_TIMP1: Life Technologies and Expression Analysis (LTEA) Assay for TIMP1 using HepaRG (AID 2283534).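 On outcome: TaqMan qRT-PCR signal normalized to ACTB GAPDH and POLR2A housekeeping genes.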 The method in brief: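 Differentiated human HepaRG cells in serum-free induction medium were exposed 48 h to chemicals (8 half-log concentrations, top 100 uM, 0.5% DMSO). TIMP1 mRNA was quantified by TaqMan qRT-PCR, normalized to ACTB/GAPDH/POLR2A; bidirectional fit versus DMSO.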

Sequence of Signal transducer and activator of transcription 3 (Homo sapiens) (P40763 whole entry, looked up): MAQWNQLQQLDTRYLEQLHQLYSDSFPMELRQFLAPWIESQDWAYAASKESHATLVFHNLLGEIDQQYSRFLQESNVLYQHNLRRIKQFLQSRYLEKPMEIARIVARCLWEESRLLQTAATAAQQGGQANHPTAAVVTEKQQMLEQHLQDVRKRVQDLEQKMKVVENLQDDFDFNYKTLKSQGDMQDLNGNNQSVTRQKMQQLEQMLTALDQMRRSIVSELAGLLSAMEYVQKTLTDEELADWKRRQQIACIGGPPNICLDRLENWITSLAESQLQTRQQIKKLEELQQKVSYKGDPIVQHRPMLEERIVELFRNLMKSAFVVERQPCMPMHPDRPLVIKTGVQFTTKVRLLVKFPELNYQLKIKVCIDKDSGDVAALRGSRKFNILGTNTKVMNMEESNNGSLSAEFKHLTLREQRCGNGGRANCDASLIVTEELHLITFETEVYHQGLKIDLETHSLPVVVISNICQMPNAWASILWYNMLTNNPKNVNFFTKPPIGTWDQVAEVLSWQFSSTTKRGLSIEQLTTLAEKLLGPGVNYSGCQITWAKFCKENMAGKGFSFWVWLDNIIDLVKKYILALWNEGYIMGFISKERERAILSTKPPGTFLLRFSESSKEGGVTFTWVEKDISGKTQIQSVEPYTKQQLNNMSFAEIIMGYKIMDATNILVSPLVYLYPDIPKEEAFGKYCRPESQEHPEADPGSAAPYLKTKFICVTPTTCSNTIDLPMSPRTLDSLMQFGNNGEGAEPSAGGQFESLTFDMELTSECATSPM
Sequence of Nuclear factor erythroid 2-related factor 2 (Homo sapiens) (Q16236 whole entry, looked up): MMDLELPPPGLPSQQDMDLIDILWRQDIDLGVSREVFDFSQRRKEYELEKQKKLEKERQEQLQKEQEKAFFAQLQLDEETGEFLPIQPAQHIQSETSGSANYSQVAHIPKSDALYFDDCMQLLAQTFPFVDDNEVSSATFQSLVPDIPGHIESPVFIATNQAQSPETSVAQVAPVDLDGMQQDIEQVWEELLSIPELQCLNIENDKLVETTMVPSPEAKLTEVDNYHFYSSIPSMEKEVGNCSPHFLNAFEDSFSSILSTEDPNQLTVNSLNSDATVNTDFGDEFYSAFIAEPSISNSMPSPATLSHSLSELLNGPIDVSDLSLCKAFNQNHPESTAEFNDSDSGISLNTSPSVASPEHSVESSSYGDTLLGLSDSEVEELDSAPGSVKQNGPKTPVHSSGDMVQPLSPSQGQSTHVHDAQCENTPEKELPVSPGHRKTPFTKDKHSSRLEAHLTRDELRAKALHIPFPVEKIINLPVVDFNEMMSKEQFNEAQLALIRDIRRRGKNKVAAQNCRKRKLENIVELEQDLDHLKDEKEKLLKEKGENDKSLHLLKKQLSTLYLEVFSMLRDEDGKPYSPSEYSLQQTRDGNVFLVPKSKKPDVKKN
Sequence of Nuclear factor NF-kappa-B p105 subunit (Homo sapiens) (P19838 whole entry, looked up): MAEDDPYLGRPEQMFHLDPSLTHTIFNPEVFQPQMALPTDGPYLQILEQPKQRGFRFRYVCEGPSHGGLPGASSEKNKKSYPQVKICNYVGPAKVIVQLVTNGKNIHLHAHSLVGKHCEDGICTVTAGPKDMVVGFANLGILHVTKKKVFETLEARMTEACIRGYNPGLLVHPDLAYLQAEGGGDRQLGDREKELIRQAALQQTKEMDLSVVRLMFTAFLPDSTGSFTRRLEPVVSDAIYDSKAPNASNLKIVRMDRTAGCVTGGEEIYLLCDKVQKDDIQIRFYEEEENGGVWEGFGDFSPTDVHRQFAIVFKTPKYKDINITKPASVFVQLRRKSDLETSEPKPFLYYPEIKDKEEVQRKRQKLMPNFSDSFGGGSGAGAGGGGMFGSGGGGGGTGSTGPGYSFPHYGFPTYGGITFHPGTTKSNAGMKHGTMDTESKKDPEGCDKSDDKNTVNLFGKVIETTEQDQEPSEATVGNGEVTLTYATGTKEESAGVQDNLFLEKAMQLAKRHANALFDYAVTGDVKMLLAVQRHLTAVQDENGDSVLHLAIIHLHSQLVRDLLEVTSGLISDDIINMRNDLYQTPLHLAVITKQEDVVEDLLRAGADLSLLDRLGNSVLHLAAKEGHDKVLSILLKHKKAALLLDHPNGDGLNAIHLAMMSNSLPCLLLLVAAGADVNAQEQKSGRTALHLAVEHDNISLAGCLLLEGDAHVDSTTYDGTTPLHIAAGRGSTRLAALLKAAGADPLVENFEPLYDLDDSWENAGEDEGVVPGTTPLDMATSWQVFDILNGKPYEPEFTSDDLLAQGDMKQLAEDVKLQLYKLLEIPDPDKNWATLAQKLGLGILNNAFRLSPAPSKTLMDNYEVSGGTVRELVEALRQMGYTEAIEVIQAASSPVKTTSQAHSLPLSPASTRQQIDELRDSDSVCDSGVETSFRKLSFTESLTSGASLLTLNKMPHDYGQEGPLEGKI

As to `CCc1nn(C)c(C(=O)NCc2ccc(C(C)(C)C)cc2)c1Cl`, the AC50 is 2.22 µM (active) in experiment [1]; 1.85 µM (active) in [2]; 26.5 µM (active) in [3]; 5.39 µM (active) in experiment [4]; 0.484 µM (active) in [6]; 50 µM (active) in experiment [9]. The AC50 was 4.52 µM (active) in [10]; 0.723 µM (active) in [11]; 50 µM (active) in [12]; 10.6 µM (active) in experiment [13]; 31.3 µM (active) in experiment [16]; 26.8 µM (active) in experiment [17]. Further, the results for the AC50 in [18], in experiment [19] and in [20] were 16.4 µM (active), 50 µM (active) and 28 µM (active), respectively. Further, the outcome in experiment [5], in experiment [7], in [8], in [14] and in experiment [15] was inactive.

Take `Cc1c(F)c(F)c(COC(=O)C2C(/C=C(\Cl)C(F)(F)F)C2(C)C)c(F)c1F` (stereo not given): the molecule was called inactive in [1], in [2], in experiment [3], in [4], in experiment [5] and in [6]. Besides, the outcome in experiment [7], in experiment [8], in [9], in [11], in [12] and in experiment [13] was inactive. The outcome in experiment [14], in experiment [15], in [16], in experiment [17], in experiment [18] and in experiment [19] was inactive. The result in experiment [20] was inactive. Moreover, in experiment [10], the concentration at half-maximal activity (AC50) was 12.3 µM (active).

Take `CS/C(C)=N/OC(=O)N(C)SN(C)C(=O)O/N=C(\C)SC`: the call in [1], in [2], in [3], in experiment [4], in experiment [5] and in experiment [6] was inactive. For the same molecule, the result in experiment [7], in [8], in [9], in experiment [10], in experiment [11] and in [12] was inactive. Besides, the molecule was called inactive in experiment [13], in experiment [14], in experiment [15], in experiment [16], in [17] and in experiment [18]. The molecule was called inactive in experiment [19] and in experiment [20].

A word on the AC50: it is the midpoint of the concentration-response curve, whichever way the signal moves.
